Bioassay records deposited in PubChem by several laboratories.
BAP1 block: blocks human BAP1 ubiquitin-AMC hydrolysis; Q92560; recombinant BAP1, Ub-AMC hydrolysis fluorescence kinetic; hits give low values; calls only at 20 µM; hit rate 0.48% among 72,000;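 active = activity remaining at or below 50% of control, provided the compound also passes the data quality filters; inactive = the rest, including low values that fail the filters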;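 also: 100% = DMSO wells rate and 0% = substrate alone blank rate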
MKP-1 inh: blocks human MKP-1 phosphatase activity | hit rate 0.15% among 65,000 | inhibition, %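 (compounds tested at a single concentration somewhere between 10 and 100 µM)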 | recombinant MKP-1, OMFP hydrolysis fluorescence;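 active = inhibition above about 50%, limit read from the data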;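 also: 0% = DMSO max control wells and 100% = wells with enzyme stopped by NaOH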
Target sequence (P28562 whole entry, looked up): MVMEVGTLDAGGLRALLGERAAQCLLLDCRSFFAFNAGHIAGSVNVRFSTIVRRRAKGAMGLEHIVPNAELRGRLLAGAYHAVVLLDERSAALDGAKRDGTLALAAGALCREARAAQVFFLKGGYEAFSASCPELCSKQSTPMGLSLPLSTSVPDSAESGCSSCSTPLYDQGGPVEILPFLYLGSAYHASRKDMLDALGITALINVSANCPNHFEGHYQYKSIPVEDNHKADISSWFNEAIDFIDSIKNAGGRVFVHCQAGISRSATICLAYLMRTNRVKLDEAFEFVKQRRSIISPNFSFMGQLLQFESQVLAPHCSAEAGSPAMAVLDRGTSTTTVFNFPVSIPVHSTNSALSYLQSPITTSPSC
Cdc25B block: human M-phase inducer phosphatase 2 inhibition; recombinant Cdc25B, OMFP fluorescence Ex485/Em525; inhibition, %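 (compounds tested at 10 µM final in the well)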; hit rate 0.1% among 65,000; in the data active = inhibition above about 50%
HePTP inhibitor: human HePTP phosphatase inhibition; inhibition, % at 20 µM; recombinant HePTP phosphatase activity, OD absorbance; AID 521; hit rate 0.64% among 110,000; in the data active = inhibition above about 50%;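 also: plate controls were vehicle for no effect and reference inhibitor for full effect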
Hsp90 inh: displaces geldanamycin probe from tumor Hsp90; NCI-N417 lysate Hsp90, Cy3B-geldanamycin FP displacement; hit rate 0.35% among 64,000; P07900; inhibition, % at 30 µM;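 active = inhibition above 50%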;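 also: 0% = tracer plus lysate wells and 100% = tracer alone without lysate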
Redox 05 DTT: generates H2O2 by redox cycling in 0.5 mM DTT; shares compounds with Cdc25B block; cell-free redox cycling H2O2 generation; EC50, µM; hit rate 50% among 30; in the data active = EC50 below about 30 µM
Redox H2O2 1DTT: redox cycling H2O2 generation, Cdc25B counter-screen | AID 683 | 30 tested, under 10 active | shares compounds with Cdc25B block | cell-free redox cycling H2O2 generation, 1 mM DTT | EC50, µM; in the data active = EC50 below about 50 µM
An asterisk follows results filed as active. Rows were chosen to be rich in hits. Some 1.1% of all compounds tested hit in one or more screens of this group.

`COc1ccccc1NC(=O)c1cc2n(n1)C(C(F)(F)F)CC(c1ccc3c(c1)OCO3)N2` (stereo unspecified) gave MKP-1 inh 15, Cdc25B block -4, HePTP inhibitor 3 and Hsp90 inh -1.
Screening O=C(O)c1ccc(NC(=O)c2cc(NC(=O)c3ccc(C(=O)O)cc3)cc(C(=O)Nc3ccc([N+](=O)[O-])cc3)c2)cc1 returned HePTP inhibitor 101*.
For O=c1[nH]c(Nc2ccccc2)cc2ccccc12 the results were BAP1 block inactive, MKP-1 inh 21, Cdc25B block 85*, HePTP inhibitor 0, Hsp90 inh 28, Redox 05 DTT >50 and Redox H2O2 1DTT >50.
`O=C(CN1C(=O)/C(=C/c2ccccc2Cl)SC1=S)Nc1ccc(C(=O)O)cc1` gave HePTP inhibitor 96*.
Cc1cccc(N2C(=O)NC(=O)/C(=C/c3ccc(Br)o3)C2=O)c1 was read as HePTP inhibitor 75*.
For COc1ccccc1NC(=O)C(=O)NCCc1ccccc1 the results were HePTP inhibitor 4.
For O=C(/C=C\c1ccccc1)Nc1ccc2nn(-c3ccc(F)cc3)nc2c1 the results were HePTP inhibitor 61*.
COc1cc(OC)cc(C(=O)N2CCN(Cc3ccncc3)CC2)c1 was read as HePTP inhibitor -11.
For O=C(O)c1ccc2c(c1)N(Cc1ccccc1)C(=O)c1ccccc1S2=O (stereo unspecified) the results were BAP1 block inactive, MKP-1 inh 2, Cdc25B block 66*, HePTP inhibitor 8 and Hsp90 inh 1.
Screening O=C(COc1ccc2ccccc2c1)Nc1cccc(Br)c1 returned HePTP inhibitor 70*.
For O=[N+]([O-])c1ccc(-c2nc(NCc3ccccc3)cc(-c3ccccc3)n2)cc1 the results were HePTP inhibitor -2.
`CCOC(=O)COc1nc(OC)nc(N2CCOCC2)n1` gave BAP1 block inactive, MKP-1 inh 1, Cdc25B block 2, HePTP inhibitor 6 and Hsp90 inh 3.
For CCCOc1ccc(-c2cc(C(=O)NCCCN3CCOCC3)c3ccccc3n2)cc1 the results were HePTP inhibitor 103*.
CCc1cc(-c2[nH]ncc2-c2ccc3c(c2)OCO3)c(O)cc1O was read as BAP1 block inactive, MKP-1 inh 15, Cdc25B block 12, HePTP inhibitor -6 and Hsp90 inh 96*.
`Cc1[nH]n(-c2ccccc2)c(=O)c1/C=C1/C=Nc2ccccc21` gave HePTP inhibitor -6.
Cc1c(N/C=C/C(=O)c2ccc(Br)cc2)c(=O)n(-c2ccccc2)n1C was read as HePTP inhibitor 1.
COc1nc(OC/C(N)=N/O)nc(N2CCOCC2)n1 was read as BAP1 block inactive, MKP-1 inh -11, Cdc25B block 66*, HePTP inhibitor 8 and Hsp90 inh 0.
O=C(CCCN1C(=O)/C(=C\c2cccs2)SC1=S)Nc1nccs1 was read as HePTP inhibitor -9.
For COc1ccc(C(=O)Nc2ccc(-c3nc4cc(C)c(C)cc4o3)c(O)c2)cc1[N+](=O)[O-] the results were HePTP inhibitor 25.
For CCCCCC(=O)N1CC2(C)CN(C(=O)CCCCC)CC(C)(C1)C2=O the results were BAP1 block inactive, MKP-1 inh -17, Cdc25B block -38, HePTP inhibitor 1 and Hsp90 inh 120*.
`CCC1=NN2C(=N)/C(=C/c3ccc(-c4ccc([N+](=O)[O-])cc4Cl)o3)C(=O)N=C2S1` gave HePTP inhibitor 13.
`O=C(O)C1Nc2c(O)cccc2C2C=CCC12` (stereo unspecified) gave BAP1 block inactive, MKP-1 inh 31, Cdc25B block 56*, Hsp90 inh -10, Redox 05 DTT >50 and Redox H2O2 1DTT >50.
`O=C(CC1S/C(=N\N=C\c2ccco2)NC1=O)Nc1ccc(C(=O)O)cc1` (stereo unspecified) gave HePTP inhibitor 101*.
For O=C1NN(c2ccc(Cl)cc2)C(=O)/C1=C\c1ccc(-c2cccc(C(=O)O)c2)o1 the results were HePTP inhibitor 103*.
COc1cc(/C=C2\SC(=O)NC2=O)cc(OC)c1 was read as HePTP inhibitor 10.
Screening CCOc1ccc(/C=N\NC(=O)c2ccc(Br)cc2)c(O)c1 returned HePTP inhibitor 102*.
`Nc1c(C(O)(C(F)(F)F)C(F)(F)F)ccc2ccccc12` gave BAP1 block active, MKP-1 inh 11, Cdc25B block 1, HePTP inhibitor 1 and Hsp90 inh 2.
`COc1ccc(C2CC(=O)C3=C(C2)Nc2ncnn2C3c2ccccc2)cc1` (stereo unspecified) gave BAP1 block inactive, MKP-1 inh -1, Cdc25B block -4, HePTP inhibitor -8 and Hsp90 inh 91*.
Cc1ccc(N2C(=O)C(Cl)=C(N3CCCCC3)C2=O)c(C)c1 was read as BAP1 block inactive.
For CCOC(=O)c1sc(NC(=O)c2ccc(C(C)(C)C)cc2)nc1-c1ccccc1 the results were BAP1 block inactive.
CN(C)c1ccc(-c2c3cc(O)c(=O)cc-3oc3cc(O)c(O)cc23)cc1 was read as HePTP inhibitor 103*.
Screening CN(C)NC(=O)C1CCC(C)(C(=O)O)C1(C)C (stereo unspecified) returned HePTP inhibitor 10.
C=CCNC(=O)CN(c1ccc(OC)cc1)S(C)(=O)=O was read as HePTP inhibitor -10.
`Cc1cc(C)cc(CC2CC(=O)N(c3cc(C)on3)C2=O)c1` (stereo unspecified) gave BAP1 block inactive, MKP-1 inh 1, Cdc25B block -30, HePTP inhibitor 0 and Hsp90 inh -1.
`O=C(CC1Sc2ccc(C(F)(F)F)cc2NC1=O)Nc1ccccc1` (stereo unspecified) gave HePTP inhibitor 2.
CC(C)c1ccc(N=Cc2ccc(OC3CSC3)cc2)cc1 was read as HePTP inhibitor -21.
`N#CCC(=O)N1CCN(C(c2ccccc2)c2ccccc2)CC1` gave HePTP inhibitor 103*.
Screening CCCCCn1c(SCCc2ccccc2)nc2c1c(=O)[nH]c(=O)n2C returned BAP1 block inactive, MKP-1 inh -20, Cdc25B block -6, HePTP inhibitor 5 and Hsp90 inh 3.
For O=C1CSC(c2cn(-c3ccccc3)nc2-c2ccccc2)N1Cc1ccc(Cl)cc1 (stereo unspecified) the results were HePTP inhibitor 74*.
CCn1cc(C(=O)NCc2ccco2)c(=O)c2cc(S(=O)(=O)N3CCC(C)CC3)ccc21 was read as BAP1 block inactive, MKP-1 inh inconclusive, Cdc25B block -5, HePTP inhibitor -2 and Hsp90 inh -3.
Screening C1=C(c2ccc3c(c2)c2c4n3CCN(Cc3ccccc3)C4CCC2)C2CCN1CC2 (stereo unspecified) returned HePTP inhibitor -1.
`O=c1c(-c2ccc(O)cc2)coc2cc(O)ccc12` gave BAP1 block active and Hsp90 inh 0.
`O=C(Nc1ccc(Oc2ccccc2)cc1)C1COc2ccccc2O1` (stereo unspecified) gave HePTP inhibitor -7.
`Cc1cccc(OCCCCN2CCCC2)c1` gave HePTP inhibitor -10.
Screening COc1ccc(NC(=O)c2ccc(Nc3nnc(C)c4ccccc34)cc2)cc1 returned HePTP inhibitor 60*.
CCOC(=O)c1sc(NC(=O)COc2ccc(C(C)(C)C)cc2)nc1C was read as HePTP inhibitor -4.
For CCC1=NN2C(=N)/C(=C/c3ccc(-c4ccc(C(=O)O)cc4)o3)C(=O)N=C2S1 the results were HePTP inhibitor 57*.
